Bioassay records (PubChem)
Most compounds without a hit are left out; they make up all but 3.1% or so of the library.
VDR inhibitor – inhibitors of human vitamin D receptor; P11473; VDR-SRC2-3 peptide fluorescence polarization, 2 h; Potency, µM, for the others: max response, negative = inhibition, usual class: inhibitors; 400,000 tested, 0.93% active; note: potency is the fitted concentration of half-maximal effect
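Measured by FP: displacement of SRC2-3 coactivator peptide from VDR by library compounds, following a two-hour ambient incubation.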
PLK1 PBD inh – blocks phosphopeptide binding to human PLK1 polo-box domain; P53350; Plk1 PBD binding of FITC phosphopeptide, fluorescence polarization; Potency, µM, for the others: max response, negative = inhibition, most hits filed as inhibitors; 360,000 tested, 2.8% active; AID 720504; note: potency is the fitted concentration of half-maximal effect; series mostly up to about 57 µM; nearly all actives have a fitted effect of over 65% in size
GCN5L2 inh – inhibitors of human GCN5L2 histone acetyltransferase. Potency, µM (series often up to 58.9 µM), inactives show at the highest dose activity change, negative = inhibition, usual class: inhibitors. 390,000 tested, 0.21% active. AID 504327. GCN5L2 HAT assay, ThioGlo1 CoA-SH fluorescence. Q92830; note: potency is the fitted concentration of half-maximal effect
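Compounds, pin-transferred from DMSO stocks, meet 20nM GCN5L2 for 15 min before the reaction begins with H3(1-25) peptide (75uM) and acetyl-CoA (70uM). Thiol-reactive ThioGlo1 reports CoA release over 20 min at room temperature.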
PI4K2A block – PI4K2A (human) kinase inhibition; Q9BTU6; purified PI4K2A, ADP-Glo luminescence, 1 h; active compounds read low; activity change, negative = inhibition, % at 76.9 µM; 420,000 tested, 0.13% active; in the data active = activity change below about -50%; inconclusive = mostly about -30% to -49%;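 note: -100% = wells without enzyme as full effect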
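Compounds are screened against recombinant PI4K2A using PI as substrate and ATP, the latter dispensed at 300 microM. Reactions run one hour at ambient temperature before ADP-Glo detection; full inhibition defined by wells lacking enzyme.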
GLS inhibitor – inhibitors of human glutaminase (GLS); O94925; GLS enzymatic activity, qHTS titration; Potency, µM (highest dose often 45.5 µM), for the others: at the highest dose activity change, negative = inhibition, usual class: inhibitors; 410,000 tested, 0.21% active; AID 624170; note: potency is the fitted concentration of half-maximal effect
Target sequence (O94925 whole entry, looked up): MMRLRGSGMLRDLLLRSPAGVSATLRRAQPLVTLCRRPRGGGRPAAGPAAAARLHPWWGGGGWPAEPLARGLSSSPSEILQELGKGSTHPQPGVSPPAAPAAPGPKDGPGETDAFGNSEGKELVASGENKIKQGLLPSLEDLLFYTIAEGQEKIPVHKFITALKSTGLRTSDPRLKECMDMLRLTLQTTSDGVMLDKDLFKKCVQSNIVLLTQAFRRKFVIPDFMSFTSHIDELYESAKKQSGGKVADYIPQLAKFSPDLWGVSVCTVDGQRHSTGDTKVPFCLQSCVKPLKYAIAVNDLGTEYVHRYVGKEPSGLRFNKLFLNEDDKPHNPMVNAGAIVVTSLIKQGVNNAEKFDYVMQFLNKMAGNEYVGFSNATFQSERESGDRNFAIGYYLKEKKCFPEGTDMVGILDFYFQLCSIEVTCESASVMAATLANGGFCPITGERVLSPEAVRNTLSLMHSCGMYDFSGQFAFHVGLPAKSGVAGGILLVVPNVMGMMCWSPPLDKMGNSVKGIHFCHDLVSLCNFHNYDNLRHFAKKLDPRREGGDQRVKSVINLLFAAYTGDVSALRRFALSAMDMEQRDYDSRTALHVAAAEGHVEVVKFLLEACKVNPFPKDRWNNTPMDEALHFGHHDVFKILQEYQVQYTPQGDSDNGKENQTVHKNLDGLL
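Two-point fluorescence kinetic (t0, 30 min RT) for hKGA; glutamate detected via glutamate oxidase–HRP–Amplex Red. Substrate: 1 mM L-glutamine solution; buffer 45 mM KH2PO4, pH 8.2.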
Starred values were filed as active, the others as inactive; ? = inconclusive; · = no result shown. Unless noted, calls come from the whole dose curve; as a rule, active = well fitted curve in the direction sought with a large enough effect; inconclusive = small, poorly fitted or top-dose-only effect, or another doubt; inactive = no such curve, though single readings can be large; an effect the other way counts as inactive or inconclusive. Unless noted, % is set by controls: 0 for no effect and ±100 for the full control effect.

SMILES	VDR inhibitor	PLK1 PBD inh	GCN5L2 inh	PI4K2A block	GLS inhibitor
CCc1ccc(CNC(=O)Cn2nc(C)c3c(C)n(-c4ccc(C)cc4)nc3c2=O)cc1	-3.2%	·	-0.7%	-4.2	0.1%
O=C(/C=C/c1ccccc1Cl)NC1CCS(=O)(=O)C1 (stereo unspecified)	?	3.77µM*	33.0%	-6.6	?
CN(C)/C=C/c1c([N+](=O)[O-])c2ccc(O)cc2n1-c1ccccc1	?	0.4%	-19.0%	-4.3	8.91µM*
COc1cc(/C=N/NC(=O)c2cccc(NC(=O)c3ccccc3)c2)ccc1O	8.4%	2.4%	-5.3%	-3.3	-1.6%
C=CCOc1ccc(/C=C2\SC(N)=NC2=O)cc1OC	5.8%	9.4%	1.7%	4.7	-7.6%
O=C(Cc1csc(N2CCOCC2)n1)N/N=C/c1ccc(O)c(O)c1O	9.7%	10.6µM*	-13.7%	-9.3	?
CCC(=O)Nc1cccc(C(=O)/C=C/c2cccs2)c1	-24.7%	-5.5%	-2.8%	-0.5	1.3%
O=[N+]([O-])c1ccc(S(=O)(=O)c2ccccc2)nc1	39.8µM*	5.32µM*	47.4%	6.5	3.5%
CCN(CC)C(=O)CC[C@H]1CC[C@]2(CCCN(S(=O)(=O)c3ccccc3)C2)O1	·	·	·	-4.8	·
C=CCn1c(SCC(=O)NCCC2=CCCCC2)nc2ccc(Cl)cc2c1=O	?	10.6µM*	-3.3%	-1.1	12.8%
O=[N+]([O-])c1ccc(-c2c[nH]c(=S)[nH]2)cc1	?	7.52µM*	?	-12.5	-4.5%
CC1=NN(c2ccccc2)C(=O)/C1=C/c1ccc(-c2ccc(C)c(C(=O)O)c2)o1	?	4.74µM*	·	-12.5	-2.5%
Cc1cc(C(=O)O)ccc1-c1ccc(/C=C2\NC(=O)N(Cc3ccccc3Cl)C2=O)o1	?	16.8µM*	?	-6.1	-12.0%
Cc1ccc(S(=O)(=O)n2ccc(-c3c(-c4ccc(Cl)cc4)noc3C)n2)cc1	·	·	·	4.9	·
CCOC(=O)C1CCN(C(=O)COC(=O)CSc2ccc([N+](=O)[O-])cc2)CC1	?	?	-1.2%	0.1	7.9%
COc1ccc(C=Nn2c(-c3ccc(F)cc3)n[nH]c2=S)cc1OCc1ccccc1	·	·	·	18.5	·
O=C1Nc2ccccc2C1(c1ccc(O)cc1)c1ccc(O)cc1	·	·	·	-2.5	·
Cn1c(=O)cc(SCC(=O)NCCc2ccc(Cl)cc2)c2cc(Cl)ccc21	-19.8%	·	0.0%	-0.1	-2.1%
N#Cc1c(-c2ccccc2)nc(SCc2ccc(Cl)cc2)[nH]c1=O	79.4µM*	?	-28.3%	0.5	5.7%
C=CCN1C(=O)[C@@H](CC(=O)NCc2cccs2)[C@]2(C(=O)OCC)CCCCC/C=C/12	·	·	·	-1.0	·
Nc1nc(-c2ccccc2Cl)cs1	?	18.9µM*	·	-4.3	0.1%
O=C(NCC1CCCO1)c1ccc(C(=O)NCC2CCCO2)cc1 (stereo unspecified)	2.2%	-7.6%	0.1%	1.6	-6.1%
Cc1ccc2nnnc(-c3ccccc3)c2c1	-5.6%	1.5%	-0.4%	3.2	5.2%
COc1ccc(C(=O)CCC(=O)Nc2cc(C)ccc2C)cc1	8.3%	·	2.0%	-1.4	-1.3%
Cc1c(NC(=O)Nc2ccc(Br)cc2F)sc2nc3n(c(=O)c12)CCC(C)CC3 (stereo unspecified)	17.0%	·	-8.6%	2.5	-19.2%
SMILES	VDR inhibitor	PLK1 PBD inh	GCN5L2 inh	PI4K2A block	GLS inhibitor
CC(=O)Nc1ccc(-c2nnc(SCC(=O)c3ccc4c(c3)Cc3ccccc3-4)n2C)cc1	50.1µM*	-18.3%	-3.8%	22.6	-0.1%
O=C(NC(=S)Nc1cc(S(=O)(=O)N2CCOCC2)ccc1O)c1ccco1	?	11.9µM*	-2.8%	0.5	-6.4%
CCCC(=O)OCCNc1cc(SCc2ccco2)c2nonc2c1[N+](=O)[O-]	?	?	-3.2%	?	3.3%
COc1ccc(S(=O)(=O)n2nc(OC(=O)c3ccncc3)cc2N)cc1	?	26.7µM*	-1.7%	-4.3	29.3%
COc1ccc(NC(=O)CN(C)C(=O)CCc2ccccc2)cc1	14.8%	-5.1%	-1.7%	-6.6	7.9%
COc1ccc(Br)cc1S(=O)(=O)N1CCOCC1	6.0%	0.7%	-2.0%	-0.2	-2.0%
CCOC(=O)c1sc(NNC(=O)c2ccc(F)cc2)nc1C	3.1%	-3.2%	-1.0%	-0.4	?
Nn1cnnc1N/N=C/c1ccc(Cl)c([N+](=O)[O-])c1	?	-21.5%	-9.1%	-51.8*	-1.1%
Cc1nc(Nc2ccc(Cl)cc2)c2nnn(Cc3ccccc3)c2n1	-1.8%	26.7µM*	-0.5%	-0.1	2.7%
CCOc1ccc2c(c1)nc(SCC(=O)c1ccc(Br)s1)n2C	89.1µM*	29.9µM*	-7.9%	-0.1	-2.9%
O=C(Cn1c(=O)c2cccn2c2ccc(F)cc21)NCc1cccc(Cl)c1	7.8%	·	-10.6%	-3.5	-7.5%
Cc1cc(NC(=O)CSc2nnc(Cn3c(=O)sc4ccccc43)n2-c2ccccc2C)no1	0.3%	-7.6%	-0.1%	-1.1	3.1%
C=CCN1C(=O)[C@@H](CC(=O)NCc2cccs2)[C@]2(C(=O)OC)CCCCC=C12	·	·	·	-4.1	·
CCc1cc(=S)n2c([nH]c3ccccc32)c1C#N	?	?	28.2µM*	-1.8	14.5%
Nc1cc(N)nc(SCC(=O)Nc2ccc(Br)cc2Cl)n1	-20.9%	10.6µM*	-0.4%	-9.8	13.8%
O=C(CN1CCN(c2ccc(F)cc2)CC1)Nc1nccs1	-6.3%	23.8µM*	-4.5%	1.1	43.9%
CNS(=O)(=O)c1ccc2nc(NC(=O)c3ccc(N4C(=O)CCC4=O)cc3)sc2c1	?	7.52µM*	?	-3.7	?
O=C(NC(=S)NNS(=O)(=O)c1ccccc1)c1cccnc1	19.8%	?	-5.3%	-4.8	-1.8%
N#Cc1c(-c2ccccc2)nc(SCC(=O)N(c2ccccc2)c2ccccc2)[nH]c1=O	-22.7%	?	61.4%	-5.1	1.6%
Cc1noc(C)c1CSc1nc2ccccc2nc1NS(=O)(=O)c1ccc(Cl)cc1	-6.7%	5.97µM*	-15.4%	-20.8	3.4%
CNC(=O)c1nnsc1S(=O)(=O)c1ccc(Cl)cc1	10µM*	11.9µM*	?	-3.4	4.2%
Oc1oc(-c2ccccc2)nc1C=Nc1ccccc1	-4.1%	-12.7%	-17.8%	0.7	14.0%
CC1=CC(C)(C)NC(=S)N1c1cccc2cc(S(=O)(=O)O)ccc12	-24.7%	26.7µM*	-20.3%	-2.6	11.2µM*
